The source of these data is publication PMC7862700, “An all-to-all approach to the identification of sequence-specific readers for epigenetic DNA modifications on cytosine”.

Common to all, as to experiment: DAPPL (digital affinity profiling via proximity ligation, sequencing); 10 mM Tris-HCl pH 7.5, 50 mM NaCl, 1 mM DTT, 4% glycerol, room temperature, 30 min; GST-TFs on glutathione beads, 16-mer random dsDNA library, 0.1% formaldehyde crosslink after washing; high values mean tight binding
One assay addresses T1, FEV (Homo sapiens, UniProt Q99581 1-238).
T1 sequence: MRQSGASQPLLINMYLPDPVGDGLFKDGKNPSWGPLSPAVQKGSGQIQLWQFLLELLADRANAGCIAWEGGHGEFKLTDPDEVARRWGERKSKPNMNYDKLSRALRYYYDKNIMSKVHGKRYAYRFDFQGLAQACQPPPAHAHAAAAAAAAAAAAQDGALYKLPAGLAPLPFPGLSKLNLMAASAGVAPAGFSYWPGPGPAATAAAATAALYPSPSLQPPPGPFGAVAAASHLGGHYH
To be noted: protein: recombinant; tags: N-terminal GST; dsDNA, one strand shown. The essentials: (§1)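 Beads coated with glutathione captured GST-fused human transcription factors that had been expressed in yeast, and the factors were then given DNA barcodes and pooled with a tag-only sample. The pools were incubated with 200 nmole of a random double-stranded 16-mer DNA library in Tris/NaCl/DTT/glycerol buffer for 30 min at room temperature, washed, crosslinked with 0.1% formaldehyde and proximity-ligated with BsaI/T4 ligase at 37 °C for 1 h. PCR amplification and Illumina NextSeq500 sequencing came last. Binding signal is each hexamer's read frequency for a factor divided by its frequency for the tag-only sample.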

In another assay the target is ETV5 (Homo sapiens, UniProt P41161 1-510). The conditions noted are these: protein: recombinant; tags: N-terminal GST; dsDNA, one strand shown. The method in brief: as §1
Sequence of ETV5 (P41161 whole entry): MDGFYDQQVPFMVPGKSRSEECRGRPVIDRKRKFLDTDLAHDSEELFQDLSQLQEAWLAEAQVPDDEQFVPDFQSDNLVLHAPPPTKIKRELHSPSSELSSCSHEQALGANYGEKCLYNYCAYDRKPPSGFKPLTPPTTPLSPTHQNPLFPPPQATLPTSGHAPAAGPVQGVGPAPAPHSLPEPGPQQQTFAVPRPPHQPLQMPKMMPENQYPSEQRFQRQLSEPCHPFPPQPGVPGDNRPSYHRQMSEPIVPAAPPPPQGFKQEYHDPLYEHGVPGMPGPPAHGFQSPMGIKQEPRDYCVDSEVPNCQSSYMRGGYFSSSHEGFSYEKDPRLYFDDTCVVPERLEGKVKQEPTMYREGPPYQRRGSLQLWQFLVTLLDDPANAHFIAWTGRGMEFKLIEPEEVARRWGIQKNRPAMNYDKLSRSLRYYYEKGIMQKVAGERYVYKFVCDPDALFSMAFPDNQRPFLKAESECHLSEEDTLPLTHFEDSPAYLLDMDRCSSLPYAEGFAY
The next assay addresses HSF1 (Homo sapiens, UniProt Q00613 1-529). The conditions noted are these: protein: recombinant; tags: N-terminal GST; chain copies: 3; dsDNA, one strand shown. The essentials:
as §1

Another assay concerns the target T2, SPIC (Homo sapiens, UniProt Q8N5J4 1-248).
T2 sequence: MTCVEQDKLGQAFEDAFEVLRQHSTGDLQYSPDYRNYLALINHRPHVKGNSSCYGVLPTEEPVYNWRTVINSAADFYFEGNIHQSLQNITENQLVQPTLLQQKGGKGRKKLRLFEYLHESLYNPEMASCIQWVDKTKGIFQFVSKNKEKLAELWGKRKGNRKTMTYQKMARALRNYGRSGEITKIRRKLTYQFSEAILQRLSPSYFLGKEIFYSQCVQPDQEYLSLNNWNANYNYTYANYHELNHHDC
To be noted: protein: recombinant; tags: N-terminal GST; dsDNA, one strand shown. The method in brief:
as §1

For another assay, the target named is ELF4 (Homo sapiens, UniProt Q99607 1-663). The conditions noted are these: protein: recombinant; tags: N-terminal GST; dsDNA, one strand shown. The method in brief:
as §1

The next assay deals with T3, ELK4 (Homo sapiens, UniProt P28324-2 1-405).
T3 sequence: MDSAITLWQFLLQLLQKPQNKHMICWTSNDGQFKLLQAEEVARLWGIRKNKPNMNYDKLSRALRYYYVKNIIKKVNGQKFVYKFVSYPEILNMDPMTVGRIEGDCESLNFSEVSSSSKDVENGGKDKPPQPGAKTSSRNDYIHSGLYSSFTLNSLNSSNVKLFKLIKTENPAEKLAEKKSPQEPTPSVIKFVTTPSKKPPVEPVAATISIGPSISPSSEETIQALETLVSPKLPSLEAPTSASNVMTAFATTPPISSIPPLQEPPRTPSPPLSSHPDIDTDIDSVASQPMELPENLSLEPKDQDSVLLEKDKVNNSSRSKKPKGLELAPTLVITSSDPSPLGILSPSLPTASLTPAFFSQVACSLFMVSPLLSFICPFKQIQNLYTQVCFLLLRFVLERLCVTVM
The conditions noted are these: protein: recombinant; tags: N-terminal GST; dsDNA, one strand shown. The essentials:
as §1

For a further assay, the target named is T4, ETV2 (Homo sapiens, UniProt O00321 1-342).
T4 sequence: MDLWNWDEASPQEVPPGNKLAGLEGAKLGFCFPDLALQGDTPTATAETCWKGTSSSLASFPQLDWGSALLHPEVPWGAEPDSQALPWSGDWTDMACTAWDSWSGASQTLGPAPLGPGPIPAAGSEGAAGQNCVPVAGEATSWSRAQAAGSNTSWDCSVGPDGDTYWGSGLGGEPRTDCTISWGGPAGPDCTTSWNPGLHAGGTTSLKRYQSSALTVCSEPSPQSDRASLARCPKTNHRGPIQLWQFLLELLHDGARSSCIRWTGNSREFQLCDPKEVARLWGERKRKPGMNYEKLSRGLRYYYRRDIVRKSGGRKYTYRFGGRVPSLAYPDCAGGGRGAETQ
The conditions noted are these: protein: recombinant; tags: N-terminal GST; dsDNA, one strand shown. The method in brief:
as §1

Another assay addresses T5, ELF3 (Homo sapiens, UniProt P78545 1-371).
T5 sequence: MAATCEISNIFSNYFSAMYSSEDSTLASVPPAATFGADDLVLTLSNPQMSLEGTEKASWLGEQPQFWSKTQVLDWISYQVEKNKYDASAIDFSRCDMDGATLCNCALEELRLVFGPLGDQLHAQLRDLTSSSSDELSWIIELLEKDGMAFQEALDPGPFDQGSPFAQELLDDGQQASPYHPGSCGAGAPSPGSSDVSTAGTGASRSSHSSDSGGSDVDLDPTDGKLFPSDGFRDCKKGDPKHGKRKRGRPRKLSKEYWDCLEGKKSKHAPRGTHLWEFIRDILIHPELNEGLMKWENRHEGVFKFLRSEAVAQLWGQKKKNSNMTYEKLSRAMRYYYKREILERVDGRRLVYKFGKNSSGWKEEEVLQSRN
The conditions noted are these: protein: recombinant; tags: N-terminal GST; dsDNA, one strand shown. The method in brief:
as §1

The next assay addresses CRX (Homo sapiens, UniProt O43186 1-299). To be noted: protein: recombinant; tags: N-terminal GST; dsDNA, one strand shown. The essentials: as §1
A further assay deals with ETV1 (Homo sapiens, UniProt P50549 1-477). To be noted: protein: recombinant; tags: N-terminal GST; dsDNA, one strand shown. The method in brief:
as §1

Another assay addresses T6, ERF (Homo sapiens, UniProt P50548 1-548).
T6 sequence: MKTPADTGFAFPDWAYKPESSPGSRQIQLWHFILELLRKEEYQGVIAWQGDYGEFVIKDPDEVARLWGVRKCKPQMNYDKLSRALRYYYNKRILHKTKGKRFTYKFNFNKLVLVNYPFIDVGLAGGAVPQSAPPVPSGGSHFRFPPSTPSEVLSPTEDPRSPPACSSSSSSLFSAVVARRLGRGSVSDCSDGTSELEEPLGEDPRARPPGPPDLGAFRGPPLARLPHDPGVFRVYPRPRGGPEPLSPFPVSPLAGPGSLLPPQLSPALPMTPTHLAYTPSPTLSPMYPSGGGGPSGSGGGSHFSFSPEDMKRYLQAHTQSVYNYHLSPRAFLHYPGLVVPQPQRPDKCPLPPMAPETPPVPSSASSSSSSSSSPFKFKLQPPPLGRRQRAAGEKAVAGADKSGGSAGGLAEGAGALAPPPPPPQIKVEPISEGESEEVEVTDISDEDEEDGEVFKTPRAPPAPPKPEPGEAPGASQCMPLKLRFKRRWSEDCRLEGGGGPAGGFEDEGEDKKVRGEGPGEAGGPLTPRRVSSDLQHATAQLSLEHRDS
The conditions noted are these: protein: recombinant; tags: N-terminal GST; dsDNA, one strand shown. The essentials:
as §1

A further assay addresses T7, ETV3L (Homo sapiens, UniProt Q6ZN32 1-361).
T7 sequence: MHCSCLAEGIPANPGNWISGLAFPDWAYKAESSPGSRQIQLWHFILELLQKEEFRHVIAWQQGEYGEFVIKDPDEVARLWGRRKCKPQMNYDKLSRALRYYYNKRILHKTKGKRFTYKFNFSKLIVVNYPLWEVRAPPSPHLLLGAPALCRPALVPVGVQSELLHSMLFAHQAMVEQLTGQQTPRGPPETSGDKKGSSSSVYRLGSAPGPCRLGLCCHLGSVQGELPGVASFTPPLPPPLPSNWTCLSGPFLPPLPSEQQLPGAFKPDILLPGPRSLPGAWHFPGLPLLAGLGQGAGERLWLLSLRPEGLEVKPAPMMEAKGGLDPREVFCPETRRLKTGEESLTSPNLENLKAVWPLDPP
The conditions noted are these: protein: recombinant; tags: N-terminal GST; dsDNA, one strand shown. The method in brief: as §1

Another assay addresses T8, ETS2 (Homo sapiens, UniProt P15036 1-469).
T8 sequence: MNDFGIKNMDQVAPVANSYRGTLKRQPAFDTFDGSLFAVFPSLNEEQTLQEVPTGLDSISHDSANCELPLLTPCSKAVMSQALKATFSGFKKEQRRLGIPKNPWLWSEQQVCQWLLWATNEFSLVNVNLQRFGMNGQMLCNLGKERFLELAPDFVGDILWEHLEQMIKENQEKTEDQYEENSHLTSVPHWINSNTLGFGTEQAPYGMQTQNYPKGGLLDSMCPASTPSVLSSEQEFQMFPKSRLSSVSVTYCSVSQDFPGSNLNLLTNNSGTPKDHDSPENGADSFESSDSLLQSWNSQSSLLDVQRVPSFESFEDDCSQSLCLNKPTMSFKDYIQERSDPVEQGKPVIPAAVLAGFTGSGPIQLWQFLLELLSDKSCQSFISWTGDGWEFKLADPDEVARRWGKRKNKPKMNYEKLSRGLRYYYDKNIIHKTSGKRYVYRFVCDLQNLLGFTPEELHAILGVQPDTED
To be noted: protein: recombinant; tags: N-terminal GST; dsDNA, one strand shown. The method in brief:
as §1

In another assay the target is T9, SPDEF (Homo sapiens, UniProt O95238 1-335).
T9 sequence: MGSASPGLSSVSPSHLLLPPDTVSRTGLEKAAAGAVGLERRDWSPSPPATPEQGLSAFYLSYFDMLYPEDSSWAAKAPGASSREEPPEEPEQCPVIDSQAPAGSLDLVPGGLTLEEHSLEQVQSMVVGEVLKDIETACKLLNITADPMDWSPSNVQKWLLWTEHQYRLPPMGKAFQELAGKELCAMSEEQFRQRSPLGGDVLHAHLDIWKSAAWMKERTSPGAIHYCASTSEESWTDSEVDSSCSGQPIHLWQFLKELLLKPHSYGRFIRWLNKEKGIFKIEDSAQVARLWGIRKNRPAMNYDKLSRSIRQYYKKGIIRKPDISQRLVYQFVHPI
The conditions noted are these: protein: recombinant; tags: N-terminal GST; dsDNA, one strand shown. The method in brief:
as §1

The next assay has as its target T10, ETV7 (Homo sapiens, UniProt Q9Y603 1-341).
T10 sequence: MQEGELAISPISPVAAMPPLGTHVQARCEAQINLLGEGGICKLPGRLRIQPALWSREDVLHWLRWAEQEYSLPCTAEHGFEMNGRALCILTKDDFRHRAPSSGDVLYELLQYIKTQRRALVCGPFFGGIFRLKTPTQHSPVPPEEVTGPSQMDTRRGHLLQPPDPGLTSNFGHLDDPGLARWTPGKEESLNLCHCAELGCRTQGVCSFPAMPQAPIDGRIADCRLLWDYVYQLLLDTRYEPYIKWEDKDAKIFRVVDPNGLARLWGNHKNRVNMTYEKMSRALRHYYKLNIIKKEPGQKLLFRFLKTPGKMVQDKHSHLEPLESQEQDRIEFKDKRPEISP
The conditions noted are these: protein: recombinant; tags: N-terminal GST; dsDNA, one strand shown. The method in brief:
as §1

A further assay deals with T11, ELF5 (Homo sapiens, UniProt Q9UKW6-2 1-255).
T11 sequence: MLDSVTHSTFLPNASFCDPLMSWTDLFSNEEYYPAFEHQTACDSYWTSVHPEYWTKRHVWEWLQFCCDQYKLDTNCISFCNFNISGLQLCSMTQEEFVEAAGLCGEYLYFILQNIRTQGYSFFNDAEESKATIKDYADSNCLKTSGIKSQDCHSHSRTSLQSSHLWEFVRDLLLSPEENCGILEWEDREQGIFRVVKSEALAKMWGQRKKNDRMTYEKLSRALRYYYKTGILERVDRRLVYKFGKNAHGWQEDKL
To be noted: protein: recombinant; tags: N-terminal GST; dsDNA, one strand shown. The method in brief: as §1

For the next assay, the target named is T12, ETV3 (Homo sapiens, UniProt P41162-2 1-143).
T12 sequence: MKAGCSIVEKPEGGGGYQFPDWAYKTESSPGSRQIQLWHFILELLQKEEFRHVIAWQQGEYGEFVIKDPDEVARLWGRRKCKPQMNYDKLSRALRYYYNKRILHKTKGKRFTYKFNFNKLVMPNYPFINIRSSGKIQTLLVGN
The conditions noted are these: protein: recombinant; tags: N-terminal GST; dsDNA, one strand shown. The method in brief:
as §1

For another assay, the target named is ETV6 (Homo sapiens, UniProt P41212 1-452). The conditions noted are these: protein: recombinant; tags: N-terminal GST; dsDNA, one strand shown. The essentials: as §1
Sequence of ETV6 (P41212 whole entry): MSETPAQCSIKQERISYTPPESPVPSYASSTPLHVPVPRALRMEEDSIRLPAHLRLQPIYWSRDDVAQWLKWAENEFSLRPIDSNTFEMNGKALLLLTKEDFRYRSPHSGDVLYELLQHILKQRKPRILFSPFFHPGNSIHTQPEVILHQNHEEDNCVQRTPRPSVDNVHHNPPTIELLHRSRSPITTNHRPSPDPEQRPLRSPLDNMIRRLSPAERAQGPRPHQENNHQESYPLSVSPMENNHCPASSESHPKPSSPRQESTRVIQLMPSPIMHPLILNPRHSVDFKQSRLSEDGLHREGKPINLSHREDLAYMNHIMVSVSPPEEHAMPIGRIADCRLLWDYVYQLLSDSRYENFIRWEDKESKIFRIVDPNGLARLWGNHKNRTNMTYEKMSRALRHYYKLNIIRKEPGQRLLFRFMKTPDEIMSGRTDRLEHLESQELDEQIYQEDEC

Sequence of HSF1 (Q00613 whole entry): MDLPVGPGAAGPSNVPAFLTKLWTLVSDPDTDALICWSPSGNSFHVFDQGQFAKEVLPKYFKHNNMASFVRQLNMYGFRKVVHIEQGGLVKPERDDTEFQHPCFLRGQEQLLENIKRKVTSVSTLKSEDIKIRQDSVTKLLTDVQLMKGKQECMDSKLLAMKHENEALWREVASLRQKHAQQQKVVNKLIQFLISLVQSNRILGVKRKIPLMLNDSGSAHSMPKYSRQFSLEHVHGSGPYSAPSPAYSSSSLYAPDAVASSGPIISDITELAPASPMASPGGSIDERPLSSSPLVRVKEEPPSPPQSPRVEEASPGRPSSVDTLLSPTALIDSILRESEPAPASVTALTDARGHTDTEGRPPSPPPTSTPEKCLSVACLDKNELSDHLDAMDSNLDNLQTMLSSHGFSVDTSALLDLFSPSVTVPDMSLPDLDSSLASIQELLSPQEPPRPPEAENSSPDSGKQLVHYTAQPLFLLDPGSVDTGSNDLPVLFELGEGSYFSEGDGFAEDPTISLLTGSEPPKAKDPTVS
Sequence of CRX (O43186 whole entry): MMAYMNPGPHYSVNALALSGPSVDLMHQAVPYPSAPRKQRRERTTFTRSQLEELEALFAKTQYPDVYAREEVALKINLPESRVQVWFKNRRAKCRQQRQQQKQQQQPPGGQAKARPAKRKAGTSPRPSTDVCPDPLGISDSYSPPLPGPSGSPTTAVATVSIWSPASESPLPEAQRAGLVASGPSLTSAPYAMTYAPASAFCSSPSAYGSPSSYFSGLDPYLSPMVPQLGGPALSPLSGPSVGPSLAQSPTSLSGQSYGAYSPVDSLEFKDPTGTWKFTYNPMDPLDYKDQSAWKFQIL
Sequence of ELF4 (Q99607 whole entry): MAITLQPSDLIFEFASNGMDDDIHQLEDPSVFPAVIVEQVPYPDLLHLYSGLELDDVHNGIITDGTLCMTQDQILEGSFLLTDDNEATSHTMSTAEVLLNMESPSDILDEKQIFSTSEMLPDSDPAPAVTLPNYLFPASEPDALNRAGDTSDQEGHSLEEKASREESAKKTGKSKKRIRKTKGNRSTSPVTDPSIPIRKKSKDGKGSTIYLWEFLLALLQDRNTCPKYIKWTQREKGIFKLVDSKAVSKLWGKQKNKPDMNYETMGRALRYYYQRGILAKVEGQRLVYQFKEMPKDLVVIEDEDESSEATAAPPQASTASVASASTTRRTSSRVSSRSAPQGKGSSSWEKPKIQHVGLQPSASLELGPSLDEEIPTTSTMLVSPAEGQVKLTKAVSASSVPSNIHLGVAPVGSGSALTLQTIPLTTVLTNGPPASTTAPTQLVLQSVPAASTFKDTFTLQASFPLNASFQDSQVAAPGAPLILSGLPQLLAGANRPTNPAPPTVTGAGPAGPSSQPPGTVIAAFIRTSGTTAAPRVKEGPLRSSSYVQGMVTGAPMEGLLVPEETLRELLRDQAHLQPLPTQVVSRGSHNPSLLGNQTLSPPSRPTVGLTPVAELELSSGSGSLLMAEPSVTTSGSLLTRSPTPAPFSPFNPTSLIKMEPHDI
Sequence of ETV1 (P50549 whole entry): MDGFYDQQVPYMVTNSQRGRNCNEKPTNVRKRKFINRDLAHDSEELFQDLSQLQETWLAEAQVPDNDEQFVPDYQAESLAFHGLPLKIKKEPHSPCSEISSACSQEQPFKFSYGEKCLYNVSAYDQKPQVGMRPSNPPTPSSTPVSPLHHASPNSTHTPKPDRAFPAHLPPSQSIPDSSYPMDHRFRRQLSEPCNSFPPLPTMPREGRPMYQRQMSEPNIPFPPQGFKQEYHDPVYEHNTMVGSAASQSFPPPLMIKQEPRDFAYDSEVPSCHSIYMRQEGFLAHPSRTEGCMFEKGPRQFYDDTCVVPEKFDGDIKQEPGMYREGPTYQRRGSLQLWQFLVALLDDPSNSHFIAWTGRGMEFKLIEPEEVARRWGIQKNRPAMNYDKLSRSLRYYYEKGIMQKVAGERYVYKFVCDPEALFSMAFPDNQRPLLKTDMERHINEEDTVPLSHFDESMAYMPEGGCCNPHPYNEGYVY

On to TTTAGC, for which the binding signal with FEV was 1.11 fold enrichment (6-mer frequency, TF over GST control); with ETV5 it was 1.03 fold enrichment (6-mer frequency, TF over GST control); with HSF1, 1.25 fold enrichment (6-mer frequency, TF over GST control); in the assay with SPIC, 1.07 fold enrichment (6-mer frequency, TF over GST control); with ELF4, 1.2 fold enrichment (6-mer frequency, TF over GST control); with ELK4, 1.13 fold enrichment (6-mer frequency, TF over GST control). Moreover, the binding signal in the assay with ETV2 was 1.13 fold enrichment (6-mer frequency, TF over GST control); with ELF3, 1.08 fold enrichment (6-mer frequency, TF over GST control); with CRX, 1.64 fold enrichment (6-mer frequency, TF over GST control); with ETV1 it was 1.18 fold enrichment (6-mer frequency, TF over GST control); in the assay with ERF, 1.19 fold enrichment (6-mer frequency, TF over GST control); with ETV3L, 1.21 fold enrichment (6-mer frequency, TF over GST control). For the same sequence, the binding signal was 1.01 fold enrichment (6-mer frequency, TF over GST control) in the assay with ETS2; 1.08 fold enrichment (6-mer frequency, TF over GST control) with SPDEF; 1.03 fold enrichment (6-mer frequency, TF over GST control) with ETV7; 1 fold enrichment (6-mer frequency, TF over GST control) with ELF5; 1.13 fold enrichment (6-mer frequency, TF over GST control) with ETV3; 1.12 fold enrichment (6-mer frequency, TF over GST control) with ETV6.
